Experiment [1] can be described thus: APR_HepG2_CellCycleArrest_1hr: Apredica 1-hour HepG2 Assay for Cell Cycle Arrest (AID 2282666). Particulars: high-content imaging, actives raise or lower the signal. Summed up:
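Cell cycle arrest scored from nuclear DNA content (Hoechst 33342) using high-content imaging of fixed HepG2 cells after 1 h treatment across 0.39–200 uM, in duplicate. Gain or loss fitted relative to 0.5% DMSO.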

The nature of experiment [2]: APR_HepG2_CellLoss_1hr: Apredica 1-hour HepG2 Assay for Cell Loss (AID 2282668).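 Further: curves fitted both ways against DMSO so gain or loss of cells counts.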 Particulars: high-content imaging. Summed up:
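Cell number comes from high-content imaging of Hoechst-labelled nuclei in fixed HepG2 cells. Cells were exposed for 1 h to ten concentrations from 0.39 to 200 uM in 0.5% DMSO. Gain or loss was fitted against DMSO controls.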

The nature of experiment [3]: APR_HepG2_MitoticArrest_1hr: Apredica 1-hour HepG2 Assay for Mitotic Arrest (AID 2282672). The conditions noted are these: high-content imaging, actives raise or lower the signal. Summed up: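 Ten-point concentration series (0.39 to 200 uM, duplicates, 0.5% v/v DMSO) applied to human HepG2 liver cells for 1 hr. High-content imaging of phospho-histone H3 and Hoechst-stained nuclei after fixation and permeabilization; DMSO-normalised bidirectional fit.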

Experiment [4] is described as follows: APR_HepG2_P-H2AX_1hr: Apredica 1-hour HepG2 Assay for H2AX Phosphorylation (AID 2282673). The conditions noted are these: high-content imaging, actives raise or lower the signal. Summed up:
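Phospho-H2A.x immunofluorescence (1:200, FITC secondary) plus Hoechst nuclear stain, quantified by high-content imaging in HepG2 after 1 hr compound exposure. Ten concentrations, 0.39 to 200 uM, in duplicate with 0.5% DMSO; fit both directions against DMSO.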

A short description of experiment [5]: APR_HepG2_MitoMembPot_1hr: Apredica 1-hour HepG2 Assay for Mitochondrial Membrane Potential (AID 2282675). The conditions noted are these: imaging, actives raise or lower the signal. Summed up: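 Mitochondrial membrane potential read as MitoTracker Red CMXRos intensity by automated imaging of fixed HepG2 cells. Dye at 250 nM for 30 min pre-fixation; compounds 0.39 to 200 uM for 1 hour, duplicate wells, 0.5% DMSO.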

Experiment [6] is described as follows: APR_HepG2_CellCycleArrest_24hr: Apredica 24-hour HepG2 Assay for Cell Cycle Arrest (AID 2282905).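 Further: cell cycle arrest scored as ratio of 2N to 4N nuclear DNA content.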 Particulars: imaging, actives raise or lower the signal. Summed up:
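Step one: dose HepG2 with test compounds, 0.39–200 uM, 0.5% DMSO, 24 hr. Step two: fix, permeabilize, stain nuclei with Hoechst 33342. Step three: image six fields per well at 20x, quantify DNA content, fit bidirectionally relative to DMSO.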

Experiment [7] is described as follows: APR_HepG2_StressKinase_1hr: Apredica 1-hour HepG2 Assay for Stress Kinase (AID 2282906). The conditions noted are these: HepG2 stress kinase (phospho-c-Jun) imaging, actives raise or lower the signal. Summed up:
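High-content imaging of phospho-c-Jun immunostaining (with Hoechst nuclear identification) after a 1 h exposure of HepG2 cells to 10 concentrations from 0.39 to 200 uM, final DMSO 0.5%. Fitted bidirectionally against DMSO.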

A short description of experiment [8]: APR_HepG2_NuclearSize_24hr: Apredica 24-hour HepG2 Assay for Nuclear Size (AID 2282907). Particulars: high-content imaging, actives raise or lower the signal. The method, boiled down: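 After fixation and permeabilization, 24-hr-treated HepG2 cells were stained with Hoechst 33342 and imaged on an ArrayScan (20x). Doses spanned 0.39–200 uM in duplicate. Nuclear diameter changes in either direction were fitted relative to 0.5% DMSO controls.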

Experiment [9] can be described thus: APR_HepG2_CellLoss_24hr: Apredica 24-hour HepG2 Assay for Cell Loss (AID 2282908).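 On AC50: fit in both directions so a hit may be cell loss or gain.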 The conditions noted are these: high-content imaging. The method, boiled down:
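Duplicate wells received compound at ten concentrations (0.39–200 uM; final DMSO 0.5% v/v). After fixation with formaldehyde, nuclei stained with Hoechst 33342 were imaged at 20x. Loss or gain of cell count was fitted relative to DMSO controls.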

Experiment [10] in a line: APR_HepG2_MicrotubuleCSK_24hr: Apredica 24-hour HepG2 Assay for Microtubule CSK Stabilty (AID 2282909). The conditions noted are these: HepG2 microtubule cytoskeleton imaging, actives raise or lower the signal. Summed up:
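Microtubule stability is scored from tubulin immunofluorescence in fixed HepG2 cells imaged at 20x. Cells receive ten compound concentrations up to 200 uM for 24 h; taxol and DMSO serve as positive and negative controls.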

Experiment [11] can be described thus: APR_HepG2_MitoticArrest_24hr: Apredica 24-hour HepG2 Assay for Mitotic Arrest (AID 2282910). Particulars: high-content imaging, actives raise or lower the signal. Summed up:
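HepG2, 24 hr dosing, 0.39–200 uM, 0.5% DMSO final. Formaldehyde-fixed, Triton-permeabilised, anti-phospho-histone H3 plus Hoechst. ArrayScan imaging at 20x; bidirectional fit vs DMSO baseline.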

Experiment [12] is described as follows: APR_HepG2_MitoMembPot_24hr: Apredica 24-hour HepG2 Assay for Mitochondrial Membrane Potential (AID 2282911). The conditions noted are these: imaging, actives raise or lower the signal. The method, boiled down: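 Mitochondrial membrane potential imaged via MitoTracker Red CMXRos (250 nM, 30 min pre-fixation) in fixed HepG2 cells with Hoechst nuclear identification. Ten concentrations 0.39–200 uM, 24 h treatment, 0.5% DMSO; CCCP as positive control.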

A short description of experiment [13]: APR_HepG2_MitoMass_24hr: Apredica 24-hour HepG2 Assay for Mitochondrial Mass (AID 2282912). Particulars: high-content imaging, actives raise or lower the signal. Summed up:
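Readout: fluorescence of MitoTracker Red CMXRos (250 nM, added 30 min pre-fixation) in fixed HepG2 cells imaged by HCS. Exposure lasted 24 hr at 0.39–200 uM; increases and decreases were both fitted relative to DMSO.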

A short description of experiment [14]: APR_HepG2_p53Act_24hr: Apredica 24-hour HepG2 Assay for p53 Activation (AID 2282913).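 Further: p53 protein immunofluorescence averaged per cell in HepG2 with Hoechst nuclei.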 The conditions noted are these: high-content imaging, actives raise or lower the signal. The method, boiled down:
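Fluorescence imaging of formaldehyde-fixed HepG2 cells labelled for p53 and with Hoechst, 24 h after dosing (0.39–200 uM, duplicate wells, 0.5% v/v DMSO). Signal fitted in both directions relative to DMSO.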

Experiment [15] can be described thus: APR_HepG2_CellCycleArrest_72hr: Apredica 72-hour HepG2 Assay for Cell Cycle Arrest (AID 2282914). The conditions noted are these: high-content imaging, actives raise or lower the signal. Summed up: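 Read-out: nuclear DNA content from Hoechst 33342 high-content imaging (20x, six fields/well) after 3.7% formaldehyde fixation, fitted bidirectionally against DMSO. Treatment was 72 h in HepG2, ten concentrations 0.39–200 uM, duplicate, 0.5% DMSO.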

Experiment [16] can be described thus: APR_HepG2_CellLoss_72hr: Apredica 72-hour HepG2 Assay for Cell Loss (AID 2282915). Particulars: high-content imaging. Summed up: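 HepG2 cells exposed 72 h to compound at 0.39–200 uM (10 concentrations, duplicate) in 0.5% DMSO. Fixed with 3.7% formaldehyde and Hoechst 33342-stained. Imaged at 20x; nuclear count gives cell number, fitted bidirectionally versus DMSO.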

The nature of experiment [17]: APR_HepG2_NuclearSize_1hr: Apredica 1-hour HepG2 Assay for Nuclear Size (AID 2282670). The conditions noted are these: high-content imaging, actives raise or lower the signal. Summed up: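 Nuclear size measured by high-content imaging of Hoechst 33342 nuclear stain after formaldehyde fixation; human HepG2 line exposed 1 hr to compounds at 0.39–200 uM in 0.5% DMSO, with bidirectional curve fitting relative to DMSO.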

The nature of experiment [18]: APR_HepG2_p53Act_1hr: Apredica 1-hour HepG2 Assay for p53 Activation (AID 2282671). Particulars: high-content imaging, actives raise or lower the signal. Summed up: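 After 1 h exposure (0.39–200 uM, 0.5% DMSO final, duplicates), fixed HepG2 cells were labelled with anti-p53 antibody plus Hoechst nuclear stain. Fluorescence quantified by automated 20x imaging; changes fitted in both directions against DMSO.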

Experiment [19] in a line: APR_HepG2_MitoMass_1hr: Apredica 1-hour HepG2 Assay for Mitochondrial Mass (AID 2282674). The conditions noted are these: high-content imaging, actives raise or lower the signal. The method, boiled down:
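Mitochondrial mass is taken from MitoTracker Red CMXRos (250 nM, 30 min, pre-fixation) fluorescence imaged at 20x in HepG2 cells. Exposure lasted 1 hr across ten concentrations, 0.39 to 200 uM, 0.5% DMSO; DMSO baseline, bidirectional fitting.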

Active and inactive are the calls of the source. How the source made its calls: active means hit-call score of the fitted dose curve at least 0.9, where 1 is the maximum; inactive means score below 0.9.

Consider `COc1cccc(C(=O)NN(C(=O)c2cc(C)cc(C)c2)C(C)(C)C)c1C`, for which the outcome in [1], in experiment [2], in experiment [3], in experiment [4], in experiment [5] and in experiment [6] was inactive. For the same molecule, the outcome in experiment [7], in [8], in experiment [9], in [10], in experiment [11] and in experiment [12] was inactive. The outcome in experiment [13], in [14], in [15] and in experiment [16] was inactive.
On to `CC1=NNC(=O)N(/N=C/c2cccnc2)C1`, for which the result in experiment [1], in experiment [2], in experiment [5], in experiment [6], in experiment [7] and in experiment [8] was inactive. In addition, the result in experiment [9], in experiment [10], in [11], in experiment [12], in experiment [13] and in experiment [14] was inactive. In addition, the molecule was classed as inactive in experiment [15] and in experiment [16].
As for `CCOP(=S)(OCC)Oc1ccc([N+](=O)[O-])cc1`, the molecule was classed as inactive in experiment [1], in [2], in [17], in experiment [18], in experiment [5] and in [6]. The molecule was classed as inactive in [7], in experiment [8], in experiment [9], in experiment [10], in experiment [11] and in experiment [12]. For the same molecule, the outcome in [13], in [14], in [15] and in experiment [16] was inactive.
Take `COP(=O)(OC)SCn1c(=O)oc2cc(Cl)cnc21`: the molecule was classed as inactive in experiment [1], in [2], in [18], in [5], in experiment [6] and in [7]. In addition, the molecule was classed as inactive in experiment [8], in experiment [11], in experiment [12], in [13] and in experiment [14]. Moreover, the AC50 (in general, the concentration giving half of the maximal activity seen) in experiment [9] is 32.9 µM (active); in [10] it was 30.2 µM (active); in [15], 47.4 µM (active); in [16], 37.8 µM (active).
As for `CCOP(=S)(OCC)Oc1ccc2c(C)c(Cl)c(=O)oc2c1`, the result in experiment [1], in experiment [2], in experiment [17], in [5], in [6] and in [7] was inactive. The molecule was called inactive in [8], in experiment [9], in experiment [10], in experiment [12], in experiment [13] and in experiment [14]. Moreover, the outcome in [15] was inactive. In addition, the concentration at half-maximal activity (AC50) in [11] is 114 µM (active); in experiment [16], 49.1 µM (active).
For the molecule `CCCOCC(=Nc1ccc(Cl)cc1C(F)(F)F)n1ccnc1`, the outcome in [1], in [2], in experiment [3], in experiment [4], in [5] and in experiment [6] was inactive. For the same molecule, the molecule was classed as inactive in [7], in [8], in experiment [9], in [10], in [11] and in [12]. For the same molecule, the call in experiment [13], in experiment [14] and in experiment [15] was inactive. The half-maximal activity concentration (AC50) in experiment [16] was 100 µM (active).
`CCCCOC(=O)[C@@H](C)Oc1ccc(Oc2ccc(C#N)cc2F)cc1`: the result in [1], in experiment [2], in experiment [19], in experiment [5], in [7] and in experiment [8] was inactive. Further, the molecule was called inactive in [9], in experiment [10], in experiment [11], in experiment [12], in experiment [13] and in experiment [14]. Moreover, the outcome in experiment [15] was inactive. Besides, the AC50 in [6] was 96.9 µM (active); in experiment [16], 99.2 µM (active).
In the case of `CCOP(=S)(OCC)OC(Cl)C(Cl)(Cl)Cl` (centres undefined), the call in experiment [1], in [2], in [17], in [18], in experiment [19] and in experiment [5] was inactive. Also, the molecule was classed as inactive in [6], in [7], in experiment [8], in [10], in [11] and in experiment [13]. For the same molecule, the result in experiment [14] was inactive. The AC50 in experiment [9] was 97.5 µM (active); in experiment [12], 151 µM (active); in experiment [15], 165 µM (active); in experiment [16], 144 µM (active).

Source of the values: PubChem BioAssay (EPA / NIEHS).
